Shown are actives, neighbours in structure and some others; about 12% of the full set was active somewhere.
L3MBTL1 block – inhibitors of human L3MBTL1; Q9Y468; AlphaScreen L3MBTL1–H3K9me1 peptide binding; Potency, µM (top dose mostly 57.1 µM), for the others: at the top dose activity, negative = inhibition, actives largely listed as inhibitors; 230,000 tested, 0.66% active; AID 485360; further: on the % scale 0 is the no-effect control and ±100 the full control effect; nearly all actives have a fitted effect of over 60% in size
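Displacement of a biotinylated histone H3(1-15) peptide monomethylated at Lys9 (75 nM) from L3MBTL1 (50 nM) was measured by AlphaScreen after a 30 min room-temperature compound incubation; cefsulodin titration served as intraplate control.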
BAZ2B inh – inhibitors of human BAZ2B bromodomain | AlphaScreen BAZ2B-H3K14Ac peptide displacement | Potency, µM (top dose mostly 114 µM), for the others: at the highest dose activity change, negative = inhibition, most hits filed as inhibitors | 360,000 tested, 4.4% active; further: on the % scale 0 is the no-effect control and ±100 the full control effect; nearly all actives have a fitted effect of over 60% in size
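AlphaScreen displacement: compounds (up to 110uM) incubated 30 min at room temperature with a preformed 50 nM BAZ2B/50 nM biotinylated H3K14Ac peptide complex in PBS pH 7.4 with Tween-20. Donor and acceptor beads at 10 ug/mL final added, 20 min light-protected before reading.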
JMJD2A Tudor – inhibitors of human JMJD2A Tudor domain; O75164; Potency, µM (highest dose often 114 µM), for the others: at the top dose activity change, negative = inhibition, hits mostly inhibitors; AlphaScreen JMJD2A-Tudor / H3K4me3 peptide binding; 390,000 tested, 4.4% active; AID 504339; further: on the % scale 0 is the no-effect control and ±100 the full control effect; nearly all actives have a fitted effect of over 50% in size
Sfp PPTase inh – blocks B. subtilis Sfp PPTase activity; Biochemical Sfp PPTase activity, qHTS; 310,000 tested, 3.5% active; Potency, µM, inactives show largest response in the series, negative = inhibition, usual class: inhibitors; AID 1490; Q9F4F7;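 further: the enzyme is Sfp with the accession as filed and its product quenches rhodamine fluorescence; 0% = enzyme reaction without inhibitor and -100% = no enzyme wells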
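Step 1, compound plus 15 nM Sfp-PPTase, 15 min, room temperature. Step 2, add rhodamine-CoA (5 uM) and BHQ-2-YbbR (12.5 uM). Step 3, read 525/598 nm fluorescence at 0 and 30 min.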
HP1b binding inh – inhibitors of HP1-beta chromodomain binding to methylated histone tails | AlphaScreen HP1-beta / biotin-H3K9me3 peptide binding | 390,000 tested, 0.56% active | Potency, µM (doses to about 114 µM), for inactives: top-dose activity change, negative = inhibition, hits mostly inhibitors | AID 540317 | P83916; further: nearly all actives have a fitted effect of over 70% in size
Target sequence (P83916 whole entry, looked up): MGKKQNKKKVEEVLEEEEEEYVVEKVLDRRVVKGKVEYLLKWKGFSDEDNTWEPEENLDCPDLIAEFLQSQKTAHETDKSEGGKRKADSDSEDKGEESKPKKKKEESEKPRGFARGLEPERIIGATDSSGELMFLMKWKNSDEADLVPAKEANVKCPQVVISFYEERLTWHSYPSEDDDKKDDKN
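HP1-beta protein (50 nM final) preincubated 30 min at room temperature with biotinylated H3(1-18)K9me3 peptide (50 nM) in PBS pH 7.4, 0.01% Tween-20, then compound added for 30 min. AlphaScreen streptavidin donor/nickel chelate acceptor beads (10 ug/mL final), 30 min dark, luminescence read.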
G9a block – blocks human histone lysine methyltransferase G9a | G9a H3K9 monomethylation, AlphaScreen, 2 h | Potency, µM (highest dose often 102 µM), for the others: at the highest dose activity, negative = inhibition, actives largely listed as inhibitors | 350,000 tested, 8.8% active; further: on the % scale 0 is the no-effect control and ±100 the full control effect; nearly all actives have a fitted effect of over 75% in size
Target sequence (Q96KQ7 913-1193 limits assumed): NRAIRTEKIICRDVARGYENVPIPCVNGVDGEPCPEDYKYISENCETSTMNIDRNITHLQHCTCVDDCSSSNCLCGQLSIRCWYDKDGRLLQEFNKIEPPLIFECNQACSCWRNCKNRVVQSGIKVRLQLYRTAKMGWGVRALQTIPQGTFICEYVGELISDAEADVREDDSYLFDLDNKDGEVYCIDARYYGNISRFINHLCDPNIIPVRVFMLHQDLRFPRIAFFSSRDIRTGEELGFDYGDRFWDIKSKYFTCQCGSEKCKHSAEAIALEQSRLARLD
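AlphaScreen detection with an anti-monomethyl H3K9 antibody quantified product after a 2 h room-temperature reaction containing 500 nM biotinylated H3K9 peptide, 20 µM SAM and 20 nM enzyme, which had been preincubated 15 min with compound.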
* marks the source's active call; other numbers are inactive results; u = inconclusive; x = no result given; ! = not confirmed by another sample; [ ] = remark or other dose. The call rests on the fitted dose curve; in most records, active means well fitted curve in the direction sought with a large enough effect; inconclusive means small, poorly fitted or top-dose-only effect, or another doubt; inactive means no such curve, though single readings can be large; an effect the other way counts as inactive or inconclusive. Potency means the concentration at half of the fitted maximal effect.

SMILES | L3MBTL1 block | BAZ2B inh | JMJD2A Tudor | Sfp PPTase inh | HP1b binding inh | G9a block
CCNC(=S)NNC(=O)c1cc(-c2cccnc2)nc2ccccc12 | x | 5% | -20% | 10% | 23% | 45µM*
COc1cccc(CC(=O)OCC(=O)NC(=O)c2ccc(OC(F)F)cc2)c1 | -3% | 8% | -11% | x | 19% | -39%
CC(NS(=O)(=O)c1ccc(Br)cc1)C(=O)NCCc1ccccc1 (stereo unspecified) | -1% | -6% | -15% | -16% | 18% | 40µM*
COc1ccc(CCNC(=O)CN2CCC(C)CC2)cc1OC | x | 56µM* | u | -5% | u | u
CCN(CC)S(=O)(=O)c1ccc(OC)c(NC(=O)c2cc(=O)[nH]c3ccccc23)c1 | -4% | -13% | -18% | 26% | 32% | 11%
N#Cc1ccccc1S(=O)(=O)N1CCN(C(=O)CCc2ccccc2)CC1 | 8% | 6% | -8% | x | 24% | 4%[0.501 µM]
CCOc1ccccc1CN(CCc1ccc2c(c1)OCO2)Cc1ccccn1 | -14% | 35µM* | 3.2µM* | u | u | 5µM*
CCc1ccc(CCC(=O)Nc2nccs2)o1 | x | -38% | -35% | 8.9µM* | -2% | u
CC(=O)[C@@H]1CC[C@@H]2[C@@H]3C[C@H](C)C4=CC(=O)CC[C@@]4(C)[C@H]3[C@H](O)C[C@]21C | x | x | x | 11% | x | 25%[21.5 µM]
COc1ccc(OCC(=O)NC(CC(=O)O)c2ccc(OC)c(OC)c2)cc1 (stereo unspecified) | x | x | -13% | 19% | 5% | -44%
CCOc1ccc(NC(=O)CN(C)S(=O)(=O)c2ccc3c(c2)c(=O)n(C)c(=O)n3C)cc1 | x | -4% | -14% | x | 24% | 5%[59 µM]
O=C(c1cccc(-n2cccc2)c1)N1CCN(S(=O)(=O)c2ccccc2Br)CC1 | -2% | -33% | -21% | x | -6% | 45µM*
O=C(c1cc(-c2cccc(Cl)c2)on1)N1CCCCCC1 | x | 26% | 40% | -22% | 65% | 18%
CC1CCCN(C(=O)CCS(=O)(=O)c2ccc3c(c2)NC(=O)C(C)S3)C1 (stereo unspecified) | x | -5%[57.1 µM] | 16% | 20% | 31% | 12%
CC(C(=O)NCc1cccc(Br)c1)n1ncn2cccc2c1=O (stereo unspecified) | x | u | -27% | x | 4% | -45%[59 µM]
COc1ccc(OC)c(NC(=O)CSC2=C(C#N)C(c3ccco3)C3=C(CCCC3=O)N2)c1 (stereo unspecified) | -15% | -10% | u | -18% | -13% | 12%[12.7 µM]
COc1cc(CC(=O)NCC(C)(C)N2CCOCC2)cc(OC)c1OC | x | 1% | -5% | 20% | 15% | 50µM*
O=C(CSc1ccc(-c2ccco2)nn1)Nc1ccc(F)cc1F | x | -23% | -23% | 50µM* | 17% | u
O=S(=O)(c1ccc(-c2csc(=Nc3ccccc3)n2CCCN2CCOCC2)cc1)N1CCOCC1 | -21% | 40µM* | u | 6% | u | 38%[0.501 µM]
COc1ccccc1C(=O)NCCC(=O)NC(C)c1ccc(-n2ccnc2)cc1 (stereo unspecified) | 10% | -14% | -16% | x | 35% | 20µM*
CC(=O)Oc1ccc(OC(C)=O)c(SCCCCCN2CCOCC2)c1 | -4% | -34% | -13% | 79µM* | u | 27%[0.501 µM]
C=CCn1c(O)c(CN2CCOCC2)c(C)c(C#N)c1=O | -1% | -39% | -14% | 7% | 21% | 50µM*
Cc1c(NC(=S)NNC(=O)CCC(=O)O)c(=O)n(-c2ccccc2)n1C | x | -11% | -12% | 45µM* | 50% | u
CCC1CCCCN1CC(C)(C)NS(=O)(=O)c1ccccc1 (stereo unspecified) | -8% | u | 4.5µM* | 16% | u | 7.1µM*
CCCN(C(=O)C1CCN(S(=O)(=O)c2c(C)noc2/C=C/c2ccc(C)cc2)CC1)c1ccccc1F | x | -2% | -25% | x | 15%[57 µM] | 20%[59 µM]
SMILES | L3MBTL1 block | BAZ2B inh | JMJD2A Tudor | Sfp PPTase inh | HP1b binding inh | G9a block
CCCCNCC#CCOc1cc(C)ccc1C(C)C | 91% | u | 22µM* | u | -3% | x
Cc1ccc(C(=O)OCC(=O)Nc2sccc2C(N)=O)cc1NC(=O)c1ccco1 | x | -34% | -12%[57.1 µM] | -6% | 26% | 0.89µM*
CCc1ccc(NC2=CC(=O)C(=O)c3ccccc32)cc1 | -13% | 50µM* | 45µM* | x | u | 4%[0.501 µM]
CN1CCc2c(sc(NC(=O)c3ccco3)c2C(N)=O)C1 | x | -10% | -6% | -3% | 15% | x
COc1cccc(/C=C2\SC(=S)N(CCCC(=O)N3CCCCC3CCO)C2=O)c1 (stereo unspecified) | x | 25µM* | 20µM* | -24% | -36%[57 µM] | u
CN(C)c1ccc(/C=C(/C#N)C(=O)NCc2ccccc2)o1 | -1% | -11% | -1% | 3% | 40% | 3.5µM*
Cc1ccc(S(=O)(=O)N/N=C2/CCCCC2C2CCCCC2)cc1[N+](=O)[O-] (stereo unspecified) | -5% | -2% | 28µM* | -7% | u | u
Cc1cccn2c(=O)c3cc(C#N)c(=NC(=O)c4cccs4)n(CC(C)C)c3nc12 | 2% | 4% | -14% | 10% | 6% | 0%
C=CCNC(=S)N/N=C/c1cn(C)c2ccccc12 | x | -25% | 56µM* | -5% | u | x
NC(=S)N=Nc1c(O)[nH]c2ccccc12 | -4% | -1% | u | u | 15% | u
COc1cc2c(cc1OC)CN(C(=O)c1ccc(Br)o1)CC2 | -5% | -21% | -13% | 14% | 16% | 50µM*
CCN1C(=O)c2ccccc2S(=O)c2ccc(C(=O)N3CCN(c4cc(Cl)ccc4C)CC3)cc21 (stereo unspecified) | x | -25% | -16% | x | 22% | 5%[59 µM]
CC(/C=C1\SC(=S)N(NC(=O)c2ccc(C)cc2)C1=O)=C\c1ccccc1 | -10% | u | u | -8% | -18% | u
Cc1cc(C)c2c(CC(=O)Nc3ccccc3C(F)(F)F)coc2c1 | x | 3% | -20% | x | 23% | 12%[59 µM]
COc1ccc2nc(N)sc2c1 | 13% | -1% | -8% | 17% | 25% | 10%[12.7 µM]
c1ccc2c(-c3[nH]ncc3CNCCCn3ncc4ccccc43)cccc2c1 | -15% | u | 20µM* | -10% | -17% | x
CNc1ccc(Br)cc(C(=O)/C=C/c2ccc3c(c2)OCO3)c1=O | 28µM* | 40µM* | 40µM* | 18µM* | u | 10µM*
Cc1cc2cc(CCNC(=O)c3ccc(Br)o3)c(=O)[nH]c2cc1C | -3% | -23% | -22% | 28µM* | 32% | 18µM*

Bioassay records from PubChem.
